Results taken from PubChem BioAssay (NCI).
About 83,000 compounds went through this panel and 20% of them were active in at least one assay; those are over-represented in the sample as a whole.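 Growth was measured after 48 h exposure to one concentration of compound in 96-well plates. Values under 10 count as active.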 Values without a mark were called inactive. Calls of active or inactive are those of the source.

What was measured:
Assay in all cases: NCI-60 one-dose screen, 48 h (100 = growth as untreated, 0 = no growth, -100 = all killed)
Conditions in all cases: 10 µM unless noted
NCI-H23 lung = test system: NCI-H23 lung
NCI-H226 lung = test system: NCI-H226 lung
NCI-H322M lung = test system: NCI-H322M lung
HOP-62 NSCLC = test system: HOP-62 NSCLC
NCI-H460 lung = test system: NCI-H460 lung
NCI-H522 lung = test system: NCI-H522 lung
A549/ATCC NSCLC = test system: A549/ATCC NSCLC
786-0 renal = test system: 786-0 renal
COLO 205 colon = test system: COLO 205 colon
HOP-92 NSCLC = test system: HOP-92 NSCLC

SMILES	growth (NCI-H23 lung)	growth (NCI-H226 lung)	growth (NCI-H322M lung)	growth (HOP-62 NSCLC)	growth (NCI-H460 lung)	growth (NCI-H522 lung)	growth (A549/ATCC NSCLC)	growth (786-0 renal)	growth (COLO 205 colon)	growth (HOP-92 NSCLC)
O=c1c2ccccc2nc(-c2ccccc2Cl)n1-c1nnc(C(F)(F)F)s1	-0.336% (active)	42.9%	17.6%	58.7%	24.7%	-23.4% (active)	37.3%	22.4%	43.6%	
CSc1cc(/C=C(\C)[C@@H]2C[C@@H]3O[C@]3(C)CCC[C@H](C)[C@H](O)[C@@H](C)C(=O)C(C)(C)[C@@H](O)CC(=O)O2)n(CCNC(=O)OC(C)(C)C)n1	61.4%	82.7%	77.2%	68.7%	29.6%		55.2%	66.6%	30.5%	70.3%
COC(=O)C12C3C4C1C1C2C3C41NC(=O)c1csc([C@@H](C[C@H](C(C)C)N(C)C(=O)[C@@H](NC(=O)[C@H]2CCCCN2C)C2CC2)OC(C)=O)n1 (stereo not given in full)	35.8%	16.5%	38.5%	4.51% (active)	7.89% (active)		13%	22.7%	-65.4% (active)	22.6%
COc1ccc(N)cc1N	96.8%	103%	96.1%	95.5%	107%		118%	102%	121%	85.7%
Oc1cc(N2CC2)c(O)cc1N1CC1	-37.9% (active)	-16.4% (active)	20.4%	-12.8% (active)	-14.6% (active)		-1.9% (active)	22.3%	-72.7% (active)	5.86% (active)
COc1ccc(C(C#N)C(C)=O)cc1 (stereo not given)	97.9%	99.9%	135%	98.8%	102%		101%	107%	106%	111%
CC[C@H](C)[C@H](NC(=O)CN(C)C)C(=O)N(C)[C@H](C[C@@H](OC(C)=O)c1nc(C(=O)NC23C4C5C2C2C3C4C52C(=O)OC)cs1)C(C)C (stereo not given in full)	21.3%	31.7%	42.2%	19.4%	3.35% (active)		21.3%	31.3%	-7.69% (active)	66.1%
COC(=O)CCP(CCC(=O)OC)c1ccccc1	102%	104%	107%	111%	111%		96.8%	102%	118%	109%
Cc1ccc(C(=O)O[C@H](C(=O)O)[C@H](OC(=O)c2ccc(C)cc2)C(=O)O)cc1	102%	104%	104%	110%	115%	119%	103%	101%	108%	
CC[PH+](CC)CC.O=COC1OC([S-])C(OC=O)C(OC=O)C1OC=O.[Au+] (stereo not given)	-57.3% (active)	-66.7% (active)	-95.9% (active)	-83.1% (active)	-59% (active)		-76.6% (active)	-83.4% (active)	-84.9% (active)	-86.8% (active)
O=C=Nc1ccc(Br)cc1	101%	98.8%	100%	119%	103%	100%	113%	95.5%	111%	
O=C(NC(Cl)=C(Cl)Cl)P(=O)(c1ccccc1)c1ccccc1	105%	101%	108%	104%	114%		101%	101%	118%	97.4%
CCOC(=O)C1C(C=C(C)C)C1(C)C (stereo not given)	101%	107%	140%	98.7%	103%		98.9%	105%	109%	84.6%
OCCNC1CCCCC1	108%	104%	113%	99.2%	105%		106%		112%	108%
